{
  "source": "PubChem BioAssay (EPA / NIEHS)",
  "key": {"[1]": {"tested_on": "Thyroperoxidase (TPO), gene 54314", "experiment": "CCTE_Simmons_AUR_rTPO: CCTE's Amplex UltraRed Assay for Thyroperoxidase (TPO) Inhibition, Simmons Lab (AID 2283662);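 as to AC50: potency for loss of signal meaning inhibition of peroxidase activity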", "method_in_brief": "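Rat thyroid microsomes (5 ug protein) were incubated with test compound (8 concentrations, 5 nM–87.5 uM final, 0.5% DMSO), 25 uM Amplex UltraRed and 300 uM H2O2 in 200 mM phosphate buffer for 30 min at 37C in the dark; fluorescence read at 544/590 nm.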"}, "[2]": {"experiment": "CCTE_Simmons_CellTiterGLO_HEK293T: Viability Assessment in CCTE's Assays for Thyroperoxidase (TPO) Inhibition, Simmons Lab (AID 2283665);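 as to AC50: cells exposed to compound for 24 h before readout; actives reduce ATP signal below DMSO vehicle meaning cytotoxicity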", "method_in_brief": "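HEK293T cells in DMEM with 1% FBS were dosed with 8 concentrations (5 nM–87.5 uM final, 0.5% DMSO) for 24 hr at 37C; ATP content was read by CellTiter-Glo luminescence, loss-of-signal versus DMSO, three biological replicates.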"}, "[3]": {"experiment": "CEETOX_H295R_MTT_cell_viability: Viability Assessment in the CeeTox HT-H295R MTT Assay (AID 2283718; active = hit-call score of the fitted dose curve at least 0.9, where 1 is the maximum; inactive = score below 0.9;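 as to AC50: curve fitted both ways so AC50 may mark viability loss or gain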)", "method_in_brief": "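Human H295R adrenal cells, prestimulated 48 h with 10 uM forskolin, were exposed 48 h to chemicals in 0.1% DMSO. Viability was measured in the same wells by MTT (0.5 mg/ml, 4 h, 37 C), absorbance 570/650 nm, as percent of controls.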"}, "[4]": {"molecular_target": "Luciferin 4-monooxygenase (Photinus pyralis) (UniProt P08659)", "sequence (P08659 whole entry, looked up)": "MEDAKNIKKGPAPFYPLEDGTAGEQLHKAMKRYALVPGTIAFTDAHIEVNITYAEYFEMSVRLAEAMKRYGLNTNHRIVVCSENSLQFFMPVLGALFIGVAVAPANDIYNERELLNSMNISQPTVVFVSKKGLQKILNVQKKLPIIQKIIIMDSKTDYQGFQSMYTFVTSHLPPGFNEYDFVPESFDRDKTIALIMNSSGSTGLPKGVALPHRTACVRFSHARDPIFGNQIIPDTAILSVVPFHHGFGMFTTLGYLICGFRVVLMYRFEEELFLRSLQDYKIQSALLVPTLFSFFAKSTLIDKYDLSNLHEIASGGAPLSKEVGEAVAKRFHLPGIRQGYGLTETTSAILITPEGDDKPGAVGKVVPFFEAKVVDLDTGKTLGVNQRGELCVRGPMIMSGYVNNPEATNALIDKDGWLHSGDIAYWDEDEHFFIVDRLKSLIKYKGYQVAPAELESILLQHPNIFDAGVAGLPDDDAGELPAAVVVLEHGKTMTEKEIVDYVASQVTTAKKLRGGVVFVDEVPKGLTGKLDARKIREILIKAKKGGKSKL", "experiment": "CCTE_Simmons_QuantiLum_inhib_2: CCTE's Firefly Luciferase Inhibition Assay, Simmons Lab (AID 2283767);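 as to AC50: potency for inhibitors that lower luciferase luminescence relative to DMSO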", "method_in_brief": "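Recombinant firefly luciferase (5 ng/well, 200 mM potassium phosphate with 1 mg/ml BSA) was exposed to 8 concentrations from 5 nM to 87.5 uM (final, 0.5% DMSO) for 30 min at 37C in the dark. Loss of luminescence versus DMSO was read after injecting D-luciferin/ATP-analogue reagent.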"}, "[5]": {"experiment": "ACEA_AR_agonist_AUC_viability: ACEA Biosciences xCELLigence Real-Time Cell Analysis on Androgen Receptor Agonism for Viability (AID 2283775)", "method_in_brief": "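Read-out is area under the impedance curve at 80 h post-dose in 22Rv1 cells, with DMSO as baseline and signal loss taken as reduced viability. Compounds ran in duplicate from 100 uM final.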"}, "[6]": {"experiment": "ACEA_AR_antagonist_AUC_viability: ACEA Biosciences xCELLigence Real-Time Cell Analysis on Androgen Receptor Antagonism for Viability (AID 2283776);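 also: 22Rv1 human prostate cancer cells growing on impedance electrode plates; hits lower the growth signal relative to DMSO meaning cytotoxicity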", "method_in_brief": "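Impedance read-out (RT-CES): area under growth curve at 80 h post-dose, loss of signal scored vs DMSO baseline. 22Rv1 cells; 8-pt 1:4 series, top 100 uM final, ≤0.5% DMSO; biological duplicate.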"}, "[7]": {"experiment": "Tanguay_ZF_120hpf_TRUN_legacy: (Legacy) Oregon State University Tanguay Lab 120 Hour Post-fertilization zebrafish Assay for Truncated Body (AID 2283655)", "method_in_brief": "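Truncated body is recorded as a binary endpoint at 120 hpf by brightfield imaging of wild-type 5D larvae. Exposure runs statically from 6 hpf at 28C with 0.64% DMSO; embryos dying earlier are not scored.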"}, "[8]": {"experiment": "Tanguay_ZF_120hpf_NC_legacy: (Legacy) Oregon State University Tanguay Lab 120 Hour Post-fertilization zebrafish Assay for Notochord and Tail Malformation (AID 2283656)", "method_in_brief": "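Dechorionated 5D zebrafish, 1/well from 6 hpf; static exposure to 120 hpf, 28C, sealed, dark; final DMSO 0.64% v/v. NC scored binary (present/absent); dead embryos not scored. Fit vs DMSO baseline, gain direction.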"}, "[9]": {"experiment": "Tanguay_ZF_120hpf_TR_legacy: (Legacy) Oregon State University Tanguay Lab 120 Hour Post-fertilization zebrafish Assay for Touch Response (AID 2283667)", "method_in_brief": "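Tropical 5D wild-type zebrafish embryos statically exposed to 120 hpf at 28°C, sealed and dark-covered, 0.64% DMSO final; touch response scored as present/absent by brightfield microscopy at 120 hpf. Trimethyltin chloride 5 uM positive control; dead embryos not scored.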"}, "[10]": {"experiment": "Tanguay_ZF_120hpf_ActivityScore_legacy: (Legacy) Oregon State University Tanguay Lab 120 Hour Post-fertilization zebrafish Assay Score for Activity (AID 2283742)", "method_in_brief": "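Dechorionated Tropical 5D embryos, one per well from 6 hpf, statically exposed to 120 hpf at 28 °C in 0.64% DMSO. Mortality and malformations scored binary by brightfield microscopy; activity score combines 18 endpoints, fitted positively versus DMSO.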"}, "[11]": {"experiment": "STM_H9_OrnCyssISnorm_ratio: Stemina devTOX quickPredict H9 human embryonic stem cell (hESC)-based Assay for Ornithine (ORN):Cystine (CYSS) Ratio (AID 2283714)", "method_in_brief": "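Undifferentiated H9 hESCs exposed 72 h, media and compound replaced every 24 h; final 24-h conditioned media deproteinized and analysed by UPLC-HRMS against C13 spike-ins. Value is the internal-standard-normalized ORN/CYSS ratio versus 0.1% DMSO.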"}},
  "note": "Results filed as inconclusive are left out. Activity calls are given as the source filed them. The calls were made as follows, unless noted: active = hit-call score of the fitted dose curve at least 0.9, where 1 is the maximum; inconclusive = response in the unintended direction; inactive = score below 0.9.",
  "data": [
    {"compound": "COc1ccc(-c2coc3cc(O)cc(O)c3c2=O)cc1", "values": [
      {"measurement": "AC50", "setting": "[1]", "value": "21.4 µM (active)"},
      {"measurement": "AC50", "setting": "[2]", "value": "86.5 µM (active)"},
      {"measurement": "outcome", "setting": "[3]", "value": "inactive"},
      {"measurement": "AC50", "setting": "[4]", "value": "9.08 µM (active)"},
      {"measurement": "outcome", "setting": "[5]", "value": "inactive"},
      {"measurement": "AC50", "setting": "[6]", "value": "0.86 µM (active)"}
    ]},
    {"compound": "COc1ccc(C(=O)/C(Br)=C\\C(=O)O)cc1", "values": [
      {"measurement": "AC50", "setting": "[3]", "value": "76.4 µM (active)"}
    ]},
    {"compound": "N#Cc1ccc(C(c2ccc(C#N)cc2)n2cncn2)cc1", "values": [
      {"measurement": "outcome", "setting": "[1]", "value": "inactive"},
      {"measurement": "outcome", "setting": "[3]", "value": "inactive"},
      {"measurement": "outcome", "setting": "[4]", "value": "inactive"},
      {"measurement": "AC50", "setting": "[5]", "value": "4.94 µM (active)"}
    ]},
    {"compound": "CCCCC/C=C\\C/C=C\\CCCCCCCC(=O)O", "values": [
      {"measurement": "AC50", "setting": "[1]", "value": "43.8 µM (active)"},
      {"measurement": "AC50", "setting": "[2]", "value": "86.4 µM (active)"},
      {"measurement": "outcome", "setting": "[4]", "value": "inactive"},
      {"measurement": "outcome", "setting": "[5]", "value": "inactive"},
      {"measurement": "outcome", "setting": "[6]", "value": "inactive"}
    ]},
    {"compound": "C=CC(=O)OCCCCCCOC(=O)C=C", "values": [
      {"measurement": "outcome", "setting": "[3]", "value": "inactive"}
    ]},
    {"compound": "Cc1ccc([N+](=O)[O-])cc1N", "values": [
      {"measurement": "outcome", "setting": "[7]", "value": "inactive"},
      {"measurement": "outcome", "setting": "[8]", "value": "inactive"},
      {"measurement": "outcome", "setting": "[9]", "value": "inactive"},
      {"measurement": "outcome", "setting": "[10]", "value": "inactive"},
      {"measurement": "outcome", "setting": "[5]", "value": "inactive"},
      {"measurement": "outcome", "setting": "[6]", "value": "inactive"}
    ]},
    {"compound": "COc1ccc(C(=O)c2ccccc2)c(O)c1", "values": [
      {"measurement": "outcome", "setting": "[1]", "value": "inactive"},
      {"measurement": "outcome", "setting": "[2]", "value": "inactive"},
      {"measurement": "outcome", "setting": "[11]", "value": "inactive"},
      {"measurement": "outcome", "setting": "[3]", "value": "inactive"},
      {"measurement": "AC50", "setting": "[4]", "value": "53.6 µM (active)"},
      {"measurement": "outcome", "setting": "[5]", "value": "inactive"},
      {"measurement": "outcome", "setting": "[6]", "value": "inactive"}
    ]},
    {"compound": "O=C(OCc1ccccc1)c1ccc(O)cc1", "values": [
      {"measurement": "AC50", "setting": "[3]", "value": "10.6 µM (active)"},
      {"measurement": "outcome", "setting": "[5]", "value": "inactive"}
    ]},
    {"compound": "Oc1ccccc1Cc1ccccc1O", "values": [
      {"measurement": "AC50", "setting": "[11]", "value": "60.6 µM (active)"},
      {"measurement": "AC50", "setting": "[6]", "value": "1.48 µM (active)"}
    ]},
    {"compound": "CC1=NN(c2ccc(S(=O)(=O)O)cc2)C(=O)C1N=Nc1ccccc1", "note": "(configuration not stated)", "values": [
      {"measurement": "outcome", "setting": "[1]", "value": "inactive"},
      {"measurement": "outcome", "setting": "[2]", "value": "inactive"},
      {"measurement": "outcome", "setting": "[4]", "value": "inactive"},
      {"measurement": "outcome", "setting": "[5]", "value": "inactive"},
      {"measurement": "outcome", "setting": "[6]", "value": "inactive"}
    ]},
    {"compound": "CCCCCCOc1ccc(N)cc1", "values": [
      {"measurement": "AC50", "setting": "[1]", "value": "0.494 µM (active)"},
      {"measurement": "AC50", "setting": "[4]", "value": "28.7 µM (active)"},
      {"measurement": "outcome", "setting": "[6]", "value": "inactive"}
    ]},
    {"compound": "CCc1occc(=O)c1O", "values": [
      {"measurement": "AC50", "setting": "[1]", "value": "31 µM (active)"},
      {"measurement": "outcome", "setting": "[4]", "value": "inactive"},
      {"measurement": "outcome", "setting": "[5]", "value": "inactive"},
      {"measurement": "outcome", "setting": "[6]", "value": "inactive"}
    ]},
    {"compound": "COC(=O)C=Cc1ccccc1", "values": [
      {"measurement": "outcome", "setting": "[11]", "value": "inactive"}
    ]},
    {"compound": "CN(C)c1ccc2nc3ccc(=[N+](C)C)cc-3sc2c1", "values": [
      {"measurement": "AC50", "setting": "[1]", "value": "34 µM (active)"},
      {"measurement": "AC50", "setting": "[2]", "value": "13.7 µM (active)"},
      {"measurement": "AC50", "setting": "[11]", "value": "2.34 µM (active)"},
      {"measurement": "outcome", "setting": "[3]", "value": "inactive"},
      {"measurement": "AC50", "setting": "[4]", "value": "0.676 µM (active)"},
      {"measurement": "AC50", "setting": "[5]", "value": "20.4 µM (active)"},
      {"measurement": "AC50", "setting": "[6]", "value": "9.9 µM (active)"}
    ]},
    {"compound": "O=C(O)c1cc(O)c2ccccc2c1O", "values": [
      {"measurement": "AC50", "setting": "[1]", "value": "30.7 µM (active)"},
      {"measurement": "AC50", "setting": "[2]", "value": "28.6 µM (active)"},
      {"measurement": "outcome", "setting": "[3]", "value": "inactive"},
      {"measurement": "AC50", "setting": "[4]", "value": "39.9 µM (active)"},
      {"measurement": "outcome", "setting": "[5]", "value": "inactive"},
      {"measurement": "outcome", "setting": "[6]", "value": "inactive"}
    ]},
    {"compound": "CCCCCCCOC(=O)c1ccc(O)cc1", "values": [
      {"measurement": "AC50", "setting": "[1]", "value": "52.6 µM (active)"},
      {"measurement": "AC50", "setting": "[2]", "value": "35.7 µM (active)"},
      {"measurement": "AC50", "setting": "[4]", "value": "76.7 µM (active)"},
      {"measurement": "outcome", "setting": "[6]", "value": "inactive"}
    ]},
    {"compound": "O=S(=O)(O)c1ccc(N=Nc2c(O)ccc3ccccc23)cc1", "values": [
      {"measurement": "outcome", "setting": "[1]", "value": "inactive"},
      {"measurement": "AC50", "setting": "[2]", "value": "18.1 µM (active)"},
      {"measurement": "AC50", "setting": "[4]", "value": "24.3 µM (active)"},
      {"measurement": "outcome", "setting": "[5]", "value": "inactive"},
      {"measurement": "outcome", "setting": "[6]", "value": "inactive"}
    ]},
    {"compound": "C/C=C/C=C/CCCCCCCO", "values": [
      {"measurement": "AC50", "setting": "[1]", "value": "25.8 µM (active)"},
      {"measurement": "AC50", "setting": "[2]", "value": "87.2 µM (active)"},
      {"measurement": "outcome", "setting": "[4]", "value": "inactive"}
    ]}
  ]
}
